Reference: paper PMC4336329 (PLoS ONE, 2015)
Screen size: about 310,000 compounds; about 14,000 (4.5%) showed an effect of 50% or more. The effect is printed as a negative number. The sample as a whole holds a higher share of strong results than the screen did.

These compounds were tested against human ether-à-go-go-related gene (hERG) potassium channel (human, UniProt Q12809) (assay: primary screen, population patch clamp on CHO cells stably expressing hERG; higher = less effect of the substance).
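Note: peak tail current of the secondary pulse compared with the same well before compound.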

human ether-à-go-go-related gene (hERG) potassium channel, sequence (Q12809 whole entry, looked up): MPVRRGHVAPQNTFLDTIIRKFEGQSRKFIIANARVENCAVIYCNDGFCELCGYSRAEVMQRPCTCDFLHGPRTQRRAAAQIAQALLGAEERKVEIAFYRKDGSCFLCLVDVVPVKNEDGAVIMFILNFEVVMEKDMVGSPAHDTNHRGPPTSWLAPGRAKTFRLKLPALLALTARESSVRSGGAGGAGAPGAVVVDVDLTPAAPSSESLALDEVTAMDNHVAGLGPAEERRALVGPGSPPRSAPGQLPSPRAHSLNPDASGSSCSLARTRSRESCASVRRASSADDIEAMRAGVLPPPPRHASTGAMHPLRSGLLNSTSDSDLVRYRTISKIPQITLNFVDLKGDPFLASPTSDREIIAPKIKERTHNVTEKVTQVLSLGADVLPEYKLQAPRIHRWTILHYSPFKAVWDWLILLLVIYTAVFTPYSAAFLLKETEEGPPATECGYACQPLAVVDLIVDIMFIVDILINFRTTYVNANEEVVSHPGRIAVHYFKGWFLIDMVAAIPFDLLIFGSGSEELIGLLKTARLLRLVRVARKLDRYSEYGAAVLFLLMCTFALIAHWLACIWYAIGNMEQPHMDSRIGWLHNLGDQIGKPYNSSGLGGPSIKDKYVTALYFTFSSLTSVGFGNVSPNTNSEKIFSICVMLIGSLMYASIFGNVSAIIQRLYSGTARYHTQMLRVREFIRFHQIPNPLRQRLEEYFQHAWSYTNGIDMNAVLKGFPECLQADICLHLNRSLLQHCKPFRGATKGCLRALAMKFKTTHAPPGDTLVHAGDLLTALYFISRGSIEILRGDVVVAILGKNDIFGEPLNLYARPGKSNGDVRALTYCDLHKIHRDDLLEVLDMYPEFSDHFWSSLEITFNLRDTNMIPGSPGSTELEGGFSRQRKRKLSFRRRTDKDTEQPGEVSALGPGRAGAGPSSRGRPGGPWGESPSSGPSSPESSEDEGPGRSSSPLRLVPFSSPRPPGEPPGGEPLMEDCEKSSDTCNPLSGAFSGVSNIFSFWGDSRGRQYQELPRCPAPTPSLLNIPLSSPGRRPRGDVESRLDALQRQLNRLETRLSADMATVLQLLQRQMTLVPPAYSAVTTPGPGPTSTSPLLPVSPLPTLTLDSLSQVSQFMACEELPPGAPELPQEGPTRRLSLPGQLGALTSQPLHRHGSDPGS

SMILES | hERG current change (%, negative = inhibition) at 10uM [%]
CCOC(=O)C(Cc1ccc(Cl)cc1Cl)c1ccno1 (stereo not shown) | 14.3
CCOC(=O)c1[nH]ncc1CN1CCCC(C(=O)c2cc(Cl)ccc2OC)C1 (stereo not shown) | -71.1
CCOC(=O)C1CCN(C(=O)C2CCN(c3nc4ccc(OC)cc4s3)CC2)CC1 | -67.6
CCCc1nn(C)c2c(=O)[nH]c(-c3cc(S(=O)(=O)Nc4ccc(NC(C)=O)cc4)ccc3OCC)nc12 | -21.2
COc1cc(/C=N\NC(=O)c2ccc(Cn3nc([N+](=O)[O-])c(Cl)c3C)o2)ccc1O | -70.4
C[C@H]1CN=C(Nc2ccccc2)N1CCC1CCCC1 | -10.6
COc1cc(CCC(=O)Nc2ccc(Cl)c(C(F)(F)F)c2)cc(OC)c1OC | 13.1
Cc1ccc(CNS(=O)(=O)c2c(N)n(C)c(=O)n(C)c2=O)cc1 | 8.77
CCOc1ccc2nc(SCC(=O)NCc3ccco3)sc2c1 | -29.8
Cn1c(CCN2CCOCC2)nc2cc(NS(=O)(=O)c3ccccc3)ccc21 | -1.84
NNC(=S)NC1CCS(=O)(=O)C1 (stereo not shown) | 22.1
Cc1c[nH]c2cccc(OCC(O)CNC(C)(C)C)c12.Cl (stereo not shown) | -8.91
O=c1c2[nH]c3ccc(F)cc3c2ncn1CCCN1CCOCC1 | -31.3
Cc1ccc(-n2cc(-c3ccc([N+](=O)[O-])cc3)[nH]c2=S)c(C)c1 | -51.3
OC(COCc1ccccc1)CN1CCN(c2ccccc2)CC1 (stereo not shown) | -45.2
Cc1ccc(-n2ncc3c(NCC4CCCO4)ncnc32)c(C)c1 (stereo not shown) | 12.9
O=C(c1ccc(COc2ccccc2Cl)o1)N1CCN(c2ccccc2)CC1 | -24.1
Cc1ccc(C(=O)N/C(=C/c2cccc([N+](=O)[O-])c2)C(=O)NCC2CCCO2)cc1 (stereo not shown) | -68.4
O=C(c1cccc([N+](=O)[O-])c1)N1CCN(Cc2ccccc2)CC1 | -9.31
CCOc1ccc(C(=O)OCC(=O)NC2CCCC2)cc1OCC | 8.34
CCN(CC(=O)Nc1ccc(OC)cc1)C(=O)c1ccc2c(=O)n3c(nc2c1)CCC3 | 9.77

SMILES | hERG current change (%, negative = inhibition) at 10uM [%]
CCOc1ccc2nc(C)cc(Nc3ccc(N4CCOCC4)cc3)c2c1.Cl | -73
COc1ccc(/C=C(/NC(=O)c2ccco2)C(=O)Nc2ccc(C(=O)O)cc2)cc1 | 9.11
COc1ccc(Nc2cc(C)nc3ncnn23)cc1Cl | -39.5
Cc1ccc2[nH]c(=O)c(CN(CCN3CCOCC3)C(=O)Nc3ccc(F)cc3)cc2c1 | -37
CCN1CCN(CCCNC(=O)C2c3ccccc3C(=O)N(c3ccc(OC)cc3)C2c2ccc(OC)cc2)CC1 (stereo not shown) | 1.22
O=C(CCN1CCN(S(=O)(=O)c2ccc(F)cc2)CC1)Nc1ccccc1F | -8.34
COC(=O)C1=C(Nc2ccc(OC)cc2)C=C(C)C(C(=O)OC)C1c1ccc(C)cc1 (stereo not shown) | 18.9
O=S(=O)(Nc1ccccn1)c1ccc(Cl)c2ccccc12 | 19.5
O=C(NCCCN1CCCC1)Nc1ccc(F)cc1 | 4.71
COc1ccc(NC(=S)N2CCN(C(=O)c3ccco3)CC2)cc1OC | 14.6
Cc1ccc(/C=N/NC(=S)NCCc2ccccc2)s1 | 27.9
Cc1ccc(CN2CCC(c3nc4ccc(Cl)cc4[nH]3)CC2)cc1 | -83
CC(C)C(=O)N1CCN(c2ccccc2NC(=O)COc2ccc(C3CCCCC3)cc2)CC1 | -4.96
CCOc1ccc(N2C(=O)CN=C2Nc2ccccc2F)cc1 | 5.08
CC(C)(CNC(=O)c1cccc(NS(=O)(=O)c2ccc(Br)cc2)c1)N1CCOCC1 | -33.7
C/C(=C\c1ccc(C)o1)C(=O)c1c(C)cc(C)[nH]c1=O | 11.5
O=C(CSc1nc2ncc(Br)cc2[nH]1)c1cccc([N+](=O)[O-])c1 | -45.7
O=C1CCN(Cc2cccnc2)CCN1[C@H](CO)c1ccccc1 | 16
Cc1ccc(C(=O)N/C(=C\c2ccc(-c3cc(Cl)ccc3Cl)o2)C(=O)NCc2cccnc2)cc1 | 2.81
O=[N+]([O-])c1ccccc1CNCCCCO | -3.05
Nc1c(C(=O)NCCN2CCOCC2)c2nc3ccccc3nc2n1Cc1ccco1 | -68.8

SMILES | hERG current change (%, negative = inhibition) at 10uM [%]
CC(=O)NC(=O)NC1CSCC1OC(C)=O (stereo not shown) | 15.8
COc1ccc2c(C)c(C)c(=O)oc2c1OC | 3.4
Br.CCCCn1c(=N)n(CC(=O)c2ccc(OC)cc2)c2ccccc21 | -73.6
CCOCCn1cnc2sc(C(=O)NCC(=O)OCC)c(C)c2c1=O | -3.75
CCOC(=O)c1cnc2c(OC)cccc2c1N1CCN(c2ccccc2OC)CC1 | -45.4
O=C(O)c1ccc(N/N=C/c2ccc(OC(=O)c3cccc(Cl)c3)cc2)cc1 | -9.22
COc1ccc(CCNC(=O)C23CN(Cc4ccccc4)CC2C(c2cccc([N+](=O)[O-])c2)=NO3)cc1 (stereo not shown) | -7.39
NC(=O)c1coc(-c2ccccc2)n1 | 12.9
N=C(N)Cc1ccccc1Sc1ccccc1.O=C(O)/C=C\C(=O)O | -1.09
CCOc1cc2oc(=O)c3c(c2cc1Cl)CCC3 | 7.75
CN(C)C(CNC(=O)c1cccc(C(F)(F)F)c1)c1ccco1 (stereo not shown) | -11.8
O=C(CN1CCN(C(=O)c2ccco2)CC1)Nc1cc(Cl)ccc1Cl | -60.1
COC(=O)CCCC1=CC2=C(c3ccccc3)C(=O)C(C)(OC(=O)C3CCCC3)C(=O)C2=CN1Cc1ccc(OC)cc1 (stereo not shown) | -4.26
Cc1cc(NC(=O)CSc2nc3ccccc3n2CC(C)C)no1 | 19.2
CCOC(=O)C[C@H]1c2ccccc2S(=O)(=O)N1C1CC1 | 5.78
CCN(CC(=O)NCCc1ccc(S(N)(=O)=O)cc1)Cc1nc2ccccc2c(=O)[nH]1 | 17.9
CCOC(=O)C1(CCOc2ccccc2)CCN(Cc2ccc(OCC)c(CO)c2)CC1 | -79.5
CC1(CCc2ccccc2)NC(=O)N(CC(=O)N2CC(=O)Nc3ccccc32)C1=O (stereo not shown) | 7.19
C[C@H]1CN=C(Nc2ccccc2)N1CCC1CCCCC1 | -46.8
O=C(NCCCN1CCCC1=O)c1cc(NS(=O)(=O)c2ccc(F)cc2)cc(NS(=O)(=O)c2ccc(F)cc2)c1 | -4.88
CCN(CC)CCSc1nnc2c3ccccc3n(CCc3ccccc3)c2n1 | -75.3

SMILES | hERG current change (%, negative = inhibition) at 10uM [%]
CN(C)CCCN(C(=O)COc1ccccc1)c1nc2cc3c(cc2s1)OCCO3 | -45
CCOC(=O)NNC(=S)Nc1c(C)n(C)n(-c2ccccc2)c1=O | 4.89
NC(=O)COC(=O)CSc1cccc2cccc(Cl)c12 | 14.8
O=C(COc1ccccc1)NC1CCSc2ccccc21 (stereo not shown) | 0.0355
CCOC(=O)N1CCN(Cc2nc3cc(NC(=O)c4cccs4)ccc3n2CC)CC1 | -55.3
CC1CC(C)CN(CC(=O)N2CCCc3c2c(=O)oc2ccc(OCc4ccccc4)cc32)C1 (stereo not shown) | -4.71
O=C(NC1CCCN(CCc2ccccc2)C1)c1c[nH]c2ccccc12 (stereo not shown) | -68.2
CC(=O)Nc1ccc(OCC(O)CNC2CCCC2)cc1.Cl (stereo not shown) | 6.24
CCCn1c(=O)[nH]c(=O)c2c1nc(-c1ccc(C#N)cc1)n2CCOC | -2.78
O=C1c2ccccc2C(=O)N1CSc1nnc2c3ccccc3n(CCc3ccccc3)c2n1 | 14.4
COc1cc(NC(=O)Cn2nc(C(F)(F)F)c(Br)c2C)cc([N+](=O)[O-])c1 | 27.7
COc1ccccc1N1CCN(CC(O)COc2cccc3ccccc23)CC1.Cl.O (stereo not shown) | -61
CCCNS(=O)(=O)c1ccc(CCC(=O)N2CCN(CC)CC2)cc1 | -1.72
Cc1cccc(OCC(=O)Nc2ccc3c(c2)nc(CN2CCCCC2)n3C)c1.Cl | -25.3
COC(=O)c1ccc(N2CCN(c3ccccc3)CC2)c(NC(=O)C2CC2)c1 | -35.6
CCOc1nc(NCCN2CCOCC2)nc(Nc2ccc([N+](=O)[O-])cc2)n1 | -93.1
COc1cccc(N2CCN(C(c3ccccn3)c3nnnn3C(C)(C)C)CC2)c1 (stereo not shown) | 1.38
CC(=O)c1cccc(Nc2cc(C)nc3ccc(C)cc23)c1.Cl | -65.2
Cc1cccc(N/C(=N/S(=O)(=O)c2ccccc2)c2ccccc2)n1 | -24.9
